BAZ2B inh: BAZ2B (human) inhibition | AlphaScreen BAZ2B-H3K14Ac peptide displacement | actives 4.4% (n = 360,000) | Q9UIF8 | Potency, µM (series often up to 114 µM), without a hit: at the top dose activity change, negative = inhibition, actives largely listed as inhibitors; note: % is set by controls: 0 for no effect and ±100 for the full control effect; nearly all actives have a fitted effect of over 60% in size
Target sequence (Q9UIF8 whole entry, looked up): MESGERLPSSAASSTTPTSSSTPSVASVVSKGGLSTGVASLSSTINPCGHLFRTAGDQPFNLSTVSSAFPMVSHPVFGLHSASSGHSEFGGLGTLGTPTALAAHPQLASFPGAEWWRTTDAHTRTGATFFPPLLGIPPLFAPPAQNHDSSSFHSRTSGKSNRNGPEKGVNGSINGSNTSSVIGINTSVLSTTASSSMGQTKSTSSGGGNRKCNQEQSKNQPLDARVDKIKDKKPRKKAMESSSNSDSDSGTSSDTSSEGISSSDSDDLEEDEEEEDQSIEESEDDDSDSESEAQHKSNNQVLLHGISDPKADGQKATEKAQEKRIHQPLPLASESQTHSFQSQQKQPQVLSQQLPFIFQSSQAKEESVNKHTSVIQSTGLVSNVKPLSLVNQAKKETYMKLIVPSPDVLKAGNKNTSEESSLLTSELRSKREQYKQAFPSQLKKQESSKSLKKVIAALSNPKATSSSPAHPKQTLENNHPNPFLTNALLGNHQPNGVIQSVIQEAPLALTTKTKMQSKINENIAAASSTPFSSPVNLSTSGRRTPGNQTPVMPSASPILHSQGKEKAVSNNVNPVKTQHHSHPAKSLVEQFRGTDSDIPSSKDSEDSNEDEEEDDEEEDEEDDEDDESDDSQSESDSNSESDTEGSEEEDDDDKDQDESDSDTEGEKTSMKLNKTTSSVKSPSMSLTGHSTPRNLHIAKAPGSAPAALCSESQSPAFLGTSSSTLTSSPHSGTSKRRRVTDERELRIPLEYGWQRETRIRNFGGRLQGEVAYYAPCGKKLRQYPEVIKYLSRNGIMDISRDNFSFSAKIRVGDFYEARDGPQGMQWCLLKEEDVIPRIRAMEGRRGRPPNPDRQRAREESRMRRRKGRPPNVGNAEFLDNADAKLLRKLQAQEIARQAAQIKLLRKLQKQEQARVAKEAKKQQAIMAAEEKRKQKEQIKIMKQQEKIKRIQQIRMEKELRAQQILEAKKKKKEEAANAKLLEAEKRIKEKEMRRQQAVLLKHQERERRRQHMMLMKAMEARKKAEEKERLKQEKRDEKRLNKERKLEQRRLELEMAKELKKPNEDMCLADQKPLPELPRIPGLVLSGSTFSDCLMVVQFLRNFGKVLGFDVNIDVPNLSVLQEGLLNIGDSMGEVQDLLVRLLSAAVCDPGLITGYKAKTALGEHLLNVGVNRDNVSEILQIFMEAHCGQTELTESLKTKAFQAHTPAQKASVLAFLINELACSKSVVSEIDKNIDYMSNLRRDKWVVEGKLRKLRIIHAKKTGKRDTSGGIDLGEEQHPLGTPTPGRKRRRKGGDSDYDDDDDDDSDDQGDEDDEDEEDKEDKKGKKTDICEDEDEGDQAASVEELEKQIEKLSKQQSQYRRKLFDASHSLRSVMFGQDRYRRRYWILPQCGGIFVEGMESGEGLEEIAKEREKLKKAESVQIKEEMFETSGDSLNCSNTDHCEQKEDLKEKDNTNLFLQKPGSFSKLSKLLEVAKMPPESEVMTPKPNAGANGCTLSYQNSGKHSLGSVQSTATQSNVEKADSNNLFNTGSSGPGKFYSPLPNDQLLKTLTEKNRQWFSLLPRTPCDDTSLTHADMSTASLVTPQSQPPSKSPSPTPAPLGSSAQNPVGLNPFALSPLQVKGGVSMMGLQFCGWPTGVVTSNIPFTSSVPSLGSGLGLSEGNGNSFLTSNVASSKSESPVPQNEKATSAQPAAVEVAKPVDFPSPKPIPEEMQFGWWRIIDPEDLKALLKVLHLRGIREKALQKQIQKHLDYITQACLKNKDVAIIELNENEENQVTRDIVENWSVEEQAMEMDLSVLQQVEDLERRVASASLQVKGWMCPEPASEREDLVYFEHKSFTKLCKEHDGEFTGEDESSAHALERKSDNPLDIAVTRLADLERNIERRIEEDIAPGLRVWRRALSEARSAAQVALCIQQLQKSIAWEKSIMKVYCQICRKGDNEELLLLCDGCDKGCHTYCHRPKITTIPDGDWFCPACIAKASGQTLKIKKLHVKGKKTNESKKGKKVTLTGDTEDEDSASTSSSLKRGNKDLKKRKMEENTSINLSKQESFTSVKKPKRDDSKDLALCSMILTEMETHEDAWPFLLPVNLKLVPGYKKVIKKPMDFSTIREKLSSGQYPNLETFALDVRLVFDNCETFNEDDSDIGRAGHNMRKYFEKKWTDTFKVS
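AlphaScreen displacement of biotin-H3(5-23)K14Ac peptide (50 nM final) from BAZ2B (50 nM final) in PBS pH 7.4, 0.01% Tween-20; complex preformed 30 min RT, then compounds (top 110 uM) 30 min RT, beads 20 min dark.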
L3MBTL1 inh: blocks human L3MBTL1 | Q9Y468 | AlphaScreen L3MBTL1–H3K9me1 peptide binding | Potency, µM (series often up to 57.1 µM), inactives show at the highest dose activity, negative = inhibition, usual class: inhibitors | actives 0.66% (n = 230,000); note: % is set by controls: 0 for no effect and ±100 for the full control effect; nearly all actives have a fitted effect of over 60% in size
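AlphaScreen assay: L3MBTL1 (50 nM final) was preincubated 30 min at room temperature with biotinylated H3(1-15)K9me1 peptide (75 nM final), then 30 min with library compounds; streptavidin donor and nickel chelate acceptor beads (10 ug/mL final) added, 30 min dark.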
PLK1 PBD inh: PLK1 (human) polo-box domain binding inhibition. P53350. Plk1 PBD binding of FITC phosphopeptide, fluorescence polarization. Potency, µM, inactives show max response, negative = inhibition, actives largely listed as inhibitors. actives 2.8% (n = 360,000); note: series mostly up to about 57 µM; % is set by controls: 0 for no effect and ±100 for the full control effect; nearly all actives have a fitted effect of over 65% in size
VDR inhibitor: inhibitors of human vitamin D receptor; VDR-SRC2-3 peptide fluorescence polarization, 2 h; Potency, µM, for inactives: max response, negative = inhibition, actives largely listed as inhibitors; actives 0.93% (n = 400,000); note: % is set by controls: 0 for no effect and ±100 for the full control effect
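Signal is fluorescence polarization, reporting how far test compounds block the interaction of VDR with the SRC2-3 coregulator peptide after a 2 h room-temperature incubation.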
JMJD2A Tudor inh: JMJD2A Tudor domain (human) inhibition. AlphaScreen JMJD2A-Tudor / H3K4me3 peptide binding. Potency, µM (highest dose often 114 µM), inactives show at the top dose activity change, negative = inhibition, actives largely listed as inhibitors. actives 4.4% (n = 390,000); note: % is set by controls: 0 for no effect and ±100 for the full control effect; nearly all actives have a fitted effect of over 50% in size
HP1b binding inh: inhibitors of HP1-beta chromodomain binding to methylated histone tails; Potency, µM (titrated, usually from 114 µM), without a hit: at the top dose activity change, negative = inhibition, most hits filed as inhibitors; actives 0.56% (n = 390,000); AlphaScreen HP1-beta / biotin-H3K9me3 peptide binding; note: nearly all actives have a fitted effect of over 70% in size
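Compound inhibition of the preformed complex between 50 nM HP1-beta and 50 nM biotinylated H3K9me3 peptide was read by AlphaScreen. Buffer was PBS pH 7.4 with 0.01% Tween-20. Incubations ran 30 min at room temperature, with 10 ug/mL donor/acceptor beads.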
TbPYK inh: confirmation of Trypanosoma brucei pyruvate kinase inhibitors; actives 67% (n = 890); shares compounds with PLK1 PBD inh; Potency, µM (top dose mostly 76.9 µM), for the others: top-dose activity change, negative = inhibition, actives largely listed as inhibitors; recombinant TbPYK, Kinase-Glo ATP luminescence; note: % is set by controls: 0 for no effect and ±100 for the full control effect; nearly all actives have a fitted effect of over 70% in size
TbPYK ADP-Glo: orthogonal confirmation of Trypanosoma brucei pyruvate kinase inhibitors; recombinant TbPYK, ADP-Glo luminescence, 60 min; Potency, µM (highest dose often 76.9 µM), without a hit: top-dose activity change, negative = inhibition, hits mostly inhibitors; shares compounds with PLK1 PBD inh; actives 62% (n = 890); note: % is set by controls: 0 for no effect and ±100 for the full control effect; nearly all actives have a fitted effect of over 75% in size
Starred values were filed as active, the others as inactive; ? = inconclusive; · = not tested or not shown; [ ] = dose if it differs, or a comment. The list is not random: actives were taken first. Their share in the collection is about 6.9%. Calls come from the whole dose curve; as a rule, active = well fitted curve in the direction sought with a large enough effect; inconclusive = small, poorly fitted or top-dose-only effect, or another doubt; inactive = no such curve, though single readings can be large; an effect the other way counts as inactive or inconclusive. Potency is the fitted concentration of half-maximal effect.

SMILES	BAZ2B inh	L3MBTL1 inh	PLK1 PBD inh	VDR inhibitor	JMJD2A Tudor inh	HP1b binding inh	TbPYK inh	TbPYK ADP-Glo
O=C(O)c1ccc(NS(=O)(=O)c2ccc3c(c2)C2C=CCC2C(c2ccccc2F)N3)cc1 (stereo not drawn)	50µM*	7.9µM*	?	?	?	5%	?	?
O=C(Nc1ccccc1)c1ccc2nc(-c3ccco3)c(-c3ccco3)nc2c1	-34%	?	27µM*	?	50µM*	?	?	?
COc1ccc(/C(C)=N/N=C2/NC(=O)CC(C(=O)O)S2)cc1F (stereo not drawn)	-25%	·	4%	-5%	-6%	45%	·	·
CCCCCC(=O)Nc1nc(C)c(-c2csc(Nc3cc(Cl)ccc3OC)n2)s1	?	-13%	?	3%	?	?	·	·
Cc1cc(C(=O)NCc2ccccc2)c2c(C)nn(-c3cccc(F)c3)c2n1	13%[57.1 µM]	·	·	-2%	6%	46%	·	·
CC1(C)Cc2c(C#N)c(N)sc(=S)c2CS1	-8%	-12%	8.4µM*	?	50µM*	?	?	?
COC1=CC(=O)C(C2CC(=O)c3c(O)cc(O)cc3O2)=CC1=O (stereo not drawn)	·	·	4.2µM*	79µM*	79µM*	?	16µM*	28µM*
Cc1ccc(NC(=O)CCCN2C(=O)/C(=C/C=C/c3ccccc3)SC2=S)cc1	-11%	-5%	?	3%	-12%[57.1 µM]	-24%	·	·
COc1ccc(/C=C2\Oc3cc(OCC(N)=O)ccc3C2=O)cc1OC	2%	·	-5%	4%	-12%	37%	·	·
Cc1nc(SCC(=O)O)c(C#N)c(C)c1CC(=O)c1ccccc1	-14%	·	-19%	-11%	-13%	40%	5.6µM*	11µM*
COc1ccc(S(=O)(=O)NCC(=O)NCCc2ccc(OC)c(OC)c2)cc1	·	·	-4%	-14%	-11%	22%	·	·
Cc1ccc(CN(C)C(=O)c2cc(COc3cccc(C(F)(F)F)c3)on2)o1	-5%	·	?	89µM*	-22%	3%	13µM*	11µM*
CCc1ccc2[nH]c(=O)c(C(c3nnnn3CCOC)N3CCN(c4ccc(F)cc4)CC3)cc2c1 (stereo not drawn)	?	·	-11%	-8%	-25%[11.4 µM]	-20%	·	·
Cc1cc(C)cc(C(=O)OCC(=O)NC(=O)NC2CCCC2)c1	-4%	-7%	5%	2%	-6%	31%	·	·
O=[N+]([O-])c1ccccc1/C=N/Nc1nccnc1Cl	?	-1%	-12%	-15%	?	-5%	·	·
CC1CCN(C(CNS(=O)(=O)c2ccccc2)c2ccccc2)CC1 (stereo not drawn)	-1%	-9%	-12%	-13%	-14%	13%	·	·
COCCn1nnnc1C(c1cc2cc(OC)c(OC)cc2[nH]c1=O)N1CCN(c2ccc(O)cc2)CC1 (stereo not drawn)	28µM*	32%	?	2%	56µM*	?	6.3µM*	16µM*
CCN(CC)C(=S)Sc1c(-c2ccccc2)c2cc(Cl)ccc2[nH]c1=O	?	·	?	?	?	-20%	?	14µM*
CC1=CC(=O)C(Sc2ccc(C)cc2)=CC1=O	·	·	0.84µM*	·	·	·	1.3µM*	2.5µM*
Oc1cccc(/C=N/N(Cc2ccccc2)c2ccccc2)c1	?	-6%	-1%	5%	?	-14%	·	·
CCOc1ccc(C(=S)N2CCN(C)CC2)cc1	-19%	-4%	13µM*	?	-4%	-2%	13µM*	4.5µM*
CCC(=O)C1=C(c2cccc([N+](=O)[O-])c2)N(C(=O)CC)n2c(nnc2-c2ccccc2)S1	1%	·	·	4%	-6%	43%	·	·
Oc1ccc(/C=N/Nc2nccnc2Cl)c(O)c1	14µM*	·	1%	-15%	50µM*	30%	?	3%
Cc1ccc2nc(-c3ccccn3)c(N)n2c1	·	·	-1%	·	·	·	28µM*	11%
CCCCOc1ccc(/C=C/C(=O)OCC(=O)NC(=O)NCC(C)C)cc1OCC	-10%	8%	-11%	-7%	-9%	16%	4%	-2%
SMILES	BAZ2B inh	L3MBTL1 inh	PLK1 PBD inh	VDR inhibitor	JMJD2A Tudor inh	HP1b binding inh	TbPYK inh	TbPYK ADP-Glo
O=C(O)/C=C/C(=O)NNC(=O)c1ccccc1Br	?	15%	-7%	-12%	-34%	16%	·	·
Cc1cc(NS(=O)(=O)c2ccc(NC(=O)CSc3nc4sc(C)c(C)c4c(=O)[nH]3)cc2)no1	?	·	-19%	-16%	-14%	14%	·	·
COC(=O)c1ccc(O)cc1	-1%	·	4%	-14%	2%	24%	·	·
CN(C)c1ncc2nc(-c3ccc(F)cc3)c(=O)n(C3CC3)c2n1	·	·	·	-19%	·	·	·	·
CCOC(=O)c1cc(S(=O)(=O)N2CCN(c3cccc(C)c3C)CC2)[nH]n1	?	·	·	9%	-31%	-2%[57 µM]	·	·
N#Cc1c(NC(=O)CCC(=O)O)sc2c1CCCCC2	?	-10%	27µM*	0%	45µM*	?	?	?
N#CC1=C2SCN(Cc3ccccc3)CN2C(=O)CC1c1ccc2c(c1)OCO2 (stereo not drawn)	50µM*	-8%	19µM*	50µM*	50µM*	?	?	?
CC(Sc1nc(-c2ccccc2)cc(C(F)(F)F)n1)C(=O)Nc1sc2c(c1C(N)=O)CCC2 (stereo not drawn)	-34%	6%	-19%	2%	-20%[57.1 µM]	44%	·	·
Cc1ccc(CN2CCN(/N=C/c3ccc(O)c(O)c3)CC2)cc1	50µM*	?	?	-19%	22µM*	20µM*	14µM*	16µM*
COC(=O)C1=C(C(=O)OC)C(C(=O)OC)C(C(=O)OC)C(C(=O)OC)(C(=O)OC)C(C(=O)OC)=C1C(=O)OC (stereo not drawn)	·	·	11µM*	40µM*	89µM*	50µM*	28µM*	35µM*
COc1ccc(C(=O)N(Cc2ccccc2)Cc2ccccc2)cc1COc1ccc(NC(C)=O)cc1	·	·	·	·	-10%	·	·	·
Cc1ccc(CS(=O)(=O)CC(C)(O)c2ccccc2)cc1 (stereo not drawn)	7%	·	-2%	18%	-1%	49%	·	·
CCC(CC)C(=O)Nc1cccc(C(=O)NCc2ccco2)c1	56µM*	?	-6%	-4%	?	16%	-8%	-15%
O=[S+]([O-])(c1c(F)cccc1F)N1CCN([S+](=O)([O-])c2c(F)c(F)c(F)c(F)c2F)CC1	·	·	·	·	-8%	·	·	·
CC(=O)/C(=N\Nc1ccc(C)cc1)Sc1nncn1C	-5%	2%	-4%	-2%	?	14%[57 µM]	4.5µM*	13µM*

Compound activity deposited in PubChem by National Center for Advancing Translational Sciences (NCATS).
